High-throughput results from PubChem BioAssay.
Most compounds without a hit are left out; they make up all but 1.4% or so of the library.
MEX-5 binding = C. elegans MEX-5 TCR-2 RNA binding activity; AID 1832; hit rate 0.38% among 300,000; MEX-5/FITC-TCR2 RNA binding, fluorescence polarization; stronger effect = lower value; Q9XUB2; activity score (negative = inhibition of binding), % at 10 µM;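 active means inhibition past about -25% in most replicates, and total fluorescence under double the plate's negative control median, limit read from the data; inconclusive means replicates evenly split on the limit, or fluorescence at least double controls; inactive means too little inhibition in most replicates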;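 further: 0% = DMSO and -100% = 5 µM competing unlabeled TCR2 RNA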
E coli Lon inh = inhibitors of E. coli Lon protease | purified E. coli Lon protease, fluorescence polarization | P0A9M0 | inhibition, % at 7.94 µM | hit rate 0.42% among 360,000; in the data active means inhibition above about 13%, passing the limit was not always enough;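 further: 0% = enzyme with probe and DMSO and 100% = no enzyme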
Target sequence (P0A9M0 whole entry, looked up): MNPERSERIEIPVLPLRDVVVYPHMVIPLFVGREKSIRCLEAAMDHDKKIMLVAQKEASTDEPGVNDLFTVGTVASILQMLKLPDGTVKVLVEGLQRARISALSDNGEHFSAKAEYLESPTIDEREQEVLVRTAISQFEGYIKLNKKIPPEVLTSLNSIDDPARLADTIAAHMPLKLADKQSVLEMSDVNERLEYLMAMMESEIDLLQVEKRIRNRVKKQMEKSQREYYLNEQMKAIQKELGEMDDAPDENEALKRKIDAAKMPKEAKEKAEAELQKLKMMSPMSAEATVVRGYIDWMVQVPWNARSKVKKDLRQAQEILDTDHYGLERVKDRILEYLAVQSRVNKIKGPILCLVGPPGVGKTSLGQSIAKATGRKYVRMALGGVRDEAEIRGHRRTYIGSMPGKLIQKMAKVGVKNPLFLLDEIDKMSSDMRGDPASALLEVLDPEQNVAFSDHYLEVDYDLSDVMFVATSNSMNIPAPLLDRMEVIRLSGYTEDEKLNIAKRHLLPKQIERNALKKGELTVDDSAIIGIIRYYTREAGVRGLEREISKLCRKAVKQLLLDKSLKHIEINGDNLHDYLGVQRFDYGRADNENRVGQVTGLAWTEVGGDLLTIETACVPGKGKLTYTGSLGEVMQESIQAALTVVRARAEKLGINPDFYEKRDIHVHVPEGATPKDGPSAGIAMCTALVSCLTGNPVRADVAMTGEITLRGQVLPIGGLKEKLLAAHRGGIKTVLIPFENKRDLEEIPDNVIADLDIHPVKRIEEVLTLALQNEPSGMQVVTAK
MCL1 BIM primary = inhibitors of human MCL1 binding to BIM-BH3 peptide. inhibition, % at 10.9 µM. Q07820. GST-MCL1 / FITC-Bim-BH3 fluorescence polarization. hit rate 0.68% among 320,000;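 active means inhibition above the mean inhibition of all tested compounds plus 3 SD, set per campaign, cut at about 40% in these data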;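 further: 0% = DMSO wells and 100% = unlabeled Bim-BH3 peptide control; higher means more loss of mP so more displacement of Bim peptide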
GLD-1 RNA inh = GLD-1-TGE RNA interaction inhibition (C. elegans); purified GLD-1 + fluorescein TGE RNA, fluorescence polarization; inhibition, % at 5.96 µM; hit rate 0.44% among 320,000; AID 2280;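 active means percent inhibition above a per-plate cutoff, the plate mean of test compounds plus 3 SD, cut at about 30% in these data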;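 further: 0% = DMSO wells with GLD-1 and probe and 100% = wells lacking GLD-1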
EBV gp42 block = inhibitors of Epstein-Barr virus glycoprotein 42. Q1HVG2. Fluorescence polarization binding assay, mP read-out. inhibition, % (tested at 21.74 µM). hit rate 0.42% among 220,000. AID 1085; in the data active means inhibition above about 50%
Bcl-xL primary = inhibitors of human Bcl-xL. hit rate 0.7% among 320,000. Q07817. GST-Bcl-xL / FITC-Bim BH3 peptide fluorescence polarization. inhibition, % at 10.9 µM;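 active means inhibition above the mean of all tested compounds plus 3 SD, cutoff set per campaign, cut at about 30% in these data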;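 further: 0% = DMSO wells and 100% = unlabeled Bim-BH3 peptide competitor; inhibitors lower millipolarization by displacing the labeled peptide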
BCLXL inh confirm = Bcl-xL (human) inhibition, MCL1 counter-screen confirmation | AID 2166 | shares compounds with MCL1 BIM primary | inhibition, % at 10.9 µM | GST-Bcl-xL / FITC-Bim BH3 peptide FP binding | hit rate 54% among 1,700;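 active means inhibition above a cutoff equal to the mean inhibition of all tested compounds plus 3 SD, cut at about 30% in these data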;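 further: 0% = DMSO wells and 100% = unlabeled Bim BH3 control peptide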
MCL1 inh confirm = confirmation of human MCL1 and BIM-BH3 interaction inhibitors; inhibition, % at 10.9 µM; GST-MCL1 / FITC-Bim-BH3 fluorescence polarization; shares compounds with MCL1 BIM primary; hit rate 61% among 1,700; AID 2168;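 active means inhibition above the average of all tested compounds plus 3 SD, cut at about 40% in these data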;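 further: 0% = DMSO wells and 100% = unlabeled Bim-BH3 control peptide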
GLD-1 TGE cf = confirmation of C. elegans GLD-1 TGE RNA binding inhibitors. hit rate 10% among 550. GLD-1/FL-TGE RNA fluorescence polarization, biochemical. shares compounds with GLD-1 RNA inh. inhibition, % at 5.96 µM;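 active means average inhibition across triplicates above the hit cutoff set in the primary screen, cut at about 32% in these data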;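 further: 0% = GLD-1 with RNA probe and DMSO and 100% = wells lacking GLD-1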
eLon confirm = E. coli Lon inhibition confirmation; shares compounds with E coli Lon inh; purified E. coli Lon, fluorescence polarization; inhibition, % at 7.94 µM; hit rate 31% among 1,400; in the data active means inhibition above about 16%;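 further: 0% = enzyme with probe and DMSO and 100% = no enzyme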
* = called active by the depositor; ? = inconclusive; nt = no result given; + = active, no number.

SMILES | MEX-5 binding | E coli Lon inh | MCL1 BIM primary | GLD-1 RNA inh | EBV gp42 block | Bcl-xL primary | BCLXL inh confirm | MCL1 inh confirm | eLon confirm | others
CN=c1scc(-c2cccs2)n1/N=C/c1ccc(O)c(O)c1O | -1 | 28* | 53* | 8 | 2 | 22 | 68* | 56* | 14
Nc1c(C(=O)N/N=C/c2cccnc2)oc2nc(-c3ccco3)cc(-c3ccco3)c12 | -6 | 56* | 61* | 29 | 19 | 68* | 7 | -2 | -152
COc1ccccc1C(=O)Oc1ccc2c(c1)O/C(=C\c1ccncc1)C2=O | -26* | 28* | 142* | 101* | 33 | 123* | 32* | 52* | 49*
O=C(Nc1cccc(C(F)(F)F)c1)Nc1ccc2[nH]c(=O)[nH]c2c1 | -1 | -3 | 6 | 1 | nt | 12 | nt | nt | nt
O=C1CN(S(=O)(=O)c2ccccc2Cl)CCN1 | nt | 2 | nt | nt | nt | nt | nt | nt | nt
c1ccc(Nc2ccccc2Nc2ccccn2)nc1 | 0 | 33* | 98* | 141* | -2 | 98* | 18 | 29 | 2
Cc1cc(C)c[n+](-c2[nH]c(=O)sc2/C=N/NC([S-])=Nc2ccccc2)c1 | -49* | 70* | 167* | 117* | 27 | 129* | 61* | 60* | 76*
CCCCn1c(N)c(N(CC(C)C)C(=O)c2cc3ccccc3cc2OC)c(=O)[nH]c1=O | nt | -2 | nt | nt | nt | nt | nt | nt | nt
O=C(NCCCN1CCCC1=O)c1ccccc1OCc1ccc(Cl)cc1Cl | nt | -7 | nt | 0 | nt | nt | nt | nt | nt
C[C@H](NC(=O)c1ccc(Cl)c(S(=O)(=O)N2CCOCC2)c1)c1nc2ccccc2[nH]1 | nt | 3 | 2 | 1 | nt | -7 | nt | nt | nt
CCOC(=O)c1c(=O)n(O)c2ccc(OC)cc2[n+]1[O-] | -22 | 83* | 188* | 176* | 69* | 159* | 45* | 60* | 29*
CCN1CCc2c(sc(NC(=O)Cc3ccccc3)c2C(N)=O)C1 | 1 | -5 | 7 | 2 | nt | 7 | nt | nt | nt
N#Cc1c(SCC(=O)N2CCOCC2)nsc1SCC(=O)N1CCOCC1 | 0 | -1 | 76* | 50* | -2 | 66* | 9 | 12 | nt | GLD-1 TGE cf=-2
Cc1ccc(C=Nc2cccnc2N)cc1 | -8 | + | 70* | 80* | 4 | 60* | 11 | 13 | 5
CCNc1ccc(C(=O)NN=C2CCCC2)cc1[N+](=O)[O-] | -1 | -6 | 0 | -1 | -12 | -2 | nt | nt | nt
O=C1C2=C(SCCS2)C(=O)N1CCCO | -22 | 41* | 92* | 75* | 117* | 87* | 74* | 94* | 55* | GLD-1 TGE cf=49*
Cc1cc(C(=O)COc2cccc3cccnc23)c(C)n1C | -3 | 71* | 177* | 151* | 11 | 147* | 14 | 8 | 2
Cc1cc(=O)n2[nH]c(SCc3ccccc3)nc2n1 | 2 | 12 | -2 | 1 | -15 | -1 | nt | nt | nt
CSCC(C)N1CCC(Oc2cccc(C(=O)NCc3ccccn3)c2)CC1 (centres undefined) | -29* | 17* | 56* | 16 | nt | 48* | 56* | 70* | -319
O=C(c1ccccc1)c1c2c(cc3sc4ccccc4[n+]13)-c1cccc3cccc-2c13 | nt | + | 116* | 55* | 32 | 95* | 62* | 71* | +
Nc1nc(NCCO)nc(N2CCCCCC2)c1[N+](=O)[O-] | 3 | 6 | 6 | 7 | nt | -2 | nt | nt | nt
COc1ccc(C(C)(C)C)cc1NC(=O)C1=CC=CN2CCS(=O)(=O)N=C12 | nt | 1 | nt | 5 | nt | nt | nt | nt | nt
COc1ccc(C(=O)NC(C)CCc2ccccc2)cc1[N+](=O)[O-] (centres undefined) | 1 | 4 | 8 | -2 | nt | 0 | nt | nt | nt
CS(=O)(=O)Nc1cccc(C2=NN(S(C)(=O)=O)C(c3ccc4c(c3)OCO4)C2)c1 (centres undefined) | 0 | -8 | -3 | -4 | -14 | -4 | nt | nt | nt
NC(=O)/C(=C\c1ccco1)NC(=O)c1ccco1 | nt | -15 | nt | nt | nt | nt | nt | nt | nt
SMILES | MEX-5 binding | E coli Lon inh | MCL1 BIM primary | GLD-1 RNA inh | EBV gp42 block | Bcl-xL primary | BCLXL inh confirm | MCL1 inh confirm | eLon confirm | others
C[C@@H]1CN([C@H](C)CO)C(=O)CCCn2cc(nn2)CO[C@H]1CN(C)S(=O)(=O)c1ccc2c(c1)OCCCO2 | nt | -14 | nt | nt | nt | nt | nt | nt | nt
CN1c2ccccc2N(C)C1(C)c1ccccc1 | -7 | 38* | 65* | 48* | 3 | 69* | 74* | 101* | 3 | GLD-1 TGE cf=9
Cc1ccccc1OCC(=O)NCC(c1cccs1)N1CCOCC1 (centres undefined) | -1 | -3 | 5 | 3 | nt | 10 | nt | nt | nt
NS(=O)(=O)c1cc(C(=O)NC2CCSc3ccccc32)ccc1Cl (centres undefined) | ? | 18* | 79* | 6 | nt | 34* | 30 | 70* | 17*
Nc1ccc2nc3c(=O)n(CCc4ccccc4)c(=O)[nH]c3nc2c1 | -52* | 191* | + | 191* | 174* | 181* | 182* | + | 132*
COc1cccc(CNC(=O)c2cc3c(c(-c4cccc(-c5cccc(C#N)c5)c4)n2)[C@H](CCO)N(S(=O)C(C)(C)C)C3)c1 (some centres undefined) | nt | -10 | nt | nt | nt | nt | nt | nt | nt
Cn1c(=O)c2[nH]c(-c3ccccc3Cl)c(O)c2n(C)c1=O | -13 | 139* | 134* | 152* | 65* | 115* | 49* | 77* | 13
C=CCOc1ccc(C2OC34CCCCC3C(C#N)(C#N)C2(C#N)C(=N)O4)cc1 (centres undefined) | -45* | 31* | 115* | 75* | -10 | 104* | 76* | 94* | 21*
O=C(CSc1ccccc1C(=O)O)NCC1CCCCC1 | 2 | -4 | 3 | 4 | 0 | 2 | nt | nt | nt
CCCCOc1[nH]c2nc(-c3ccco3)n(Cc3ccco3)c(=N)c2c1C#N | -1 | 51* | 163* | 107* | 55* | 140* | 90* | 123* | 10
O=C(Nc1cccc(C(F)(F)F)c1)Nc1nnc([C@@H]2C[C@H](O)[C@@H](CO)O2)s1 | nt | -6 | nt | nt | nt | nt | nt | nt | nt
C[C@@H]1CN([C@@H](C)CO)C(=O)CCCn2nncc2CO[C@@H]1CN(C)S(=O)(=O)c1ccccc1C#N | nt | 1 | nt | nt | nt | nt | nt | nt | nt
CN(C)/C=C1/C=C(c2ccccc2)OC1=O | 0 | 0 | -7 | 0 | -2 | -4 | nt | nt | nt
